Results as given in PubChem BioAssay AID1619 (SRMLSC, 2009).
About 830 (0.38%) of roughly 220,000 compounds were called active.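 How the source made its calls: active means compound inhibiting the enzyme by more than half at any dose during confirmatory dose-response retesting; inconclusive means strong single-dose inhibitors picked by rank but not retested; inactive means the rest.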 These entries were drawn from the full list. Entries with a potency or affinity are not part of this list. Residues, ends and D or L forms follow the SMILES beside them. *: point of attachment. Bz = O=C(c1ccccc1)*

Biological target: Leucine aminopeptidase (Plasmodium falciparum (isolate 3D7)) (UniProt Q8IL11)
Test: P. falciparum M17LAP inhibitors, primary screen, biochemical, fluorogenic H-Leu-NHMec substrate, 1536-well (AID 1619);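 further: plate controls were full reaction with DMSO carrier for no effect and no enzyme background for full effect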
Settings: recombinant M17LAP, H-Leu-NHMec fluorogenic kinetic assay; at 30 µM; hits give high values

Chain of Leucine aminopeptidase (Plasmodium falciparum (isolate 3D7)) (Q8IL11 whole entry, looked up): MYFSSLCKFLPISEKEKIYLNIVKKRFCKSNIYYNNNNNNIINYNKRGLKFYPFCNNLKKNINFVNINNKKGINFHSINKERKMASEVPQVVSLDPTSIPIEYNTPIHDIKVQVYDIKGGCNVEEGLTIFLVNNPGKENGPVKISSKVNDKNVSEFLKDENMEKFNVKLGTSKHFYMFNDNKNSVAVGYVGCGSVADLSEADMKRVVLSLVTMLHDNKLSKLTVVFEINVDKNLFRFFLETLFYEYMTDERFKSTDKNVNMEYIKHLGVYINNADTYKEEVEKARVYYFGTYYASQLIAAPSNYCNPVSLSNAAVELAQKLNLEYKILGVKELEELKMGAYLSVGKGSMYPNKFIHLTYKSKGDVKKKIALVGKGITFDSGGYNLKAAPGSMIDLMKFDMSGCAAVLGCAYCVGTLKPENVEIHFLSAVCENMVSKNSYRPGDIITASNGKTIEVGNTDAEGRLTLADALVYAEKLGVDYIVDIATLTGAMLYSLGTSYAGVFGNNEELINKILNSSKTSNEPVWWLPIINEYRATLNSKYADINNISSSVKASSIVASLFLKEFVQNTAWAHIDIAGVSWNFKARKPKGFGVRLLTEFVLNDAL

inhibition, inactive:
OCC(O)C1OC(Nc2ccc(Cl)cc2)C(O)C1O (stereo not drawn) 2.43%
Cc1nn(S(=O)(=O)c2cccc([N+](=O)[O-])c2)c(C)c1Br 10.8%
Cc1ccc(NC(=O)COC(=O)Cn2c(C)csc2=O)cc1C 4.89%
Nc1nn(-c2ccccc2)c(N)c1N=Nc1ccccc1 -19.2%
COc1ccc(N=Nc2c(N)n[nH]c2N)cc1 9.88%
Nc1nn(-c2ccccc2)c(N)c1N=Nc1cccc(F)c1 -3.61%
Nc1n[nH]c(N)c1N=Nc1ccc(Cl)cc1Cl 47.6%
COC(=O)c1ccccc1N=Nc1c(N)n[nH]c1N 12.4%
Cc1[nH]nc(N)c1N=Nc1ccc(Br)cc1 -1.99%
Nc1n[nH]c(C2CC2)c1N=Nc1ccc(Cl)cc1 18.4%
Nc1n[nH]c(N)c1N=Nc1ccc2c(c1)OCO2 -3.08%
Cc1ccc(S(=O)(=O)N2CCOCC2)cc1NC(=O)CN1CCN(c2ccc(O)cc2)CC1 -10.2%
Cc1nn(Cc2c(Cl)cccc2Cl)c(C)c1NC(=O)CCCn1nc(C)c([N+](=O)[O-])c1C -7.34%
CCOc1ccc(NC(=S)NN2C(C)CCCC2C)cc1 (stereo not drawn) -3.03%
C[C@@H]1NC(=O)c2cc([N+](=O)[O-])cc(I)c2OCC[C@@H](C(N)=O)NC(=O)[C@H](CCCCN)NC1=O 21.6%
CCCCC(=O)NC(=S)Nc1cccc(NC(=O)c2ccccc2)c1 2.99%
O=C(NCc1ccc2c(c1)OCO2)C1CCC(CNc2c(N3CCCC3)c(=O)c2=O)CC1 (stereo not drawn) 9.79%
Cc1noc(C)c1CSCc1ccc(Cl)cc1 2.99%
COc1ccc(-c2nc(=S)n3ccsc3n2)cc1OC -2.9%
O=C(NCc1ccccc1)N1CCN(c2ccc(F)cc2)CC1 13.1%
O=C(c1ccc(S(=O)(=O)N2CCOCC2)cc1)N1CCOCC1 -9.29%
Cc1cc(C)cc(-n2c(SCC(=O)NCc3ccc4c(c3)OCO4)nc3ccccc3c2=O)c1 19.8%
Cc1cc(C)nc(NS(=O)(=O)c2ccc(Br)cc2)n1 15.3%
O=C1CCCC/C1=C/Nc1ccc(S(=O)(=O)Nc2ncccn2)cc1 6.19%
C=CCOC(=O)c1c(C)nc2cc3c(cc2c1C)OCO3 9.48%
Cc1ccc(C(=O)CC(C(=O)O)n2cnc([N+](=O)[O-])n2)cc1 (stereo not drawn) 11.1%
CCN(CC)C(=O)Cn1cc(C(=O)C(=O)NCc2ccco2)c2ccccc21 25.3%
O=C(NCc1cccs1)C(=O)c1cn(CC(=O)N2CCCC2)c2ccccc12 24.7%
O=C(NCc1ccco1)C(=O)c1cn(CC(=O)N2CCCCC2)c2ccccc12 8.43%
O=C(c1ccco1)c1cn(CC(=O)N2CCCCC2)c2ccccc12 33.5%
Cc1ccc(N=C(NO)c2nonc2N)c(C)c1 14.3%
O=C(Cn1c(=O)oc2ccccc21)NCCc1ccccc1Cl 1.7%
NC(=S)c1ncc(C(F)(F)F)cc1Cl -12.7%
CC(C)NC(=O)c1cnc(Sc2ncc(C(F)(F)F)cc2Cl)n1C 6.92%
O=C(c1cc[n+]([O-])cc1)N1CCc2c([nH]c3ccccc23)C1c1ccccc1Cl (stereo not drawn) 15.1%
O=C(c1nc(-c2ccccc2)n(-c2ccccc2)n1)N1CCN(S(=O)(=O)c2ccccc2)CC1 -12.4%
CCOc1ccc(C(=O)NCC(=O)OCc2cc(C(C)=O)ccc2OC)cc1 3.31%
CCC(C)C(NC(=O)c1ccccc1NC(=O)c1ccco1)C(=O)NNC(=O)c1ccncc1 (stereo not drawn) 3.96%
O=C(O)C12C[C@H]3C[C@@H](C1)CC(n1ncc(N4CCN(c5ccccc5)CC4)c(Cl)c1=O)(C3)C2 36.9%
Cc1cccc(Nc2cnn(C34CC5CC(CC(CC(=O)O)(C5)C3)C4)c(=O)c2Cl)c1 39.2%
Cc1cc(C)cc(Nc2cnn(C34CC5CC(CC(CC(=O)O)(C5)C3)C4)c(=O)c2Cl)c1 45.8%
O=C(O)C12CC3CC(C1)CC(n1ncc(N4CCN(c5ccccc5)CC4)c(Cl)c1=O)(C3)C2 61.6%
CCc1ccc(Nc2cnn(C34CC5CC(CC(CC(=O)O)(C5)C3)C4)c(=O)c2Cl)cc1 53.3%
CC(=O)c1ccc(Nc2cnn(C34CC5CC(CC(CC(=O)O)(C5)C3)C4)c(=O)c2Cl)cc1 46.4%
CCOC(=O)c1csc(NC(=O)CSc2nnnn2-c2ccc(OC)c(OC)c2)n1 11.3%
COc1cccc(-n2c(SCC(=O)N3CCCCC3)nc3c([nH]c4ccccc43)c2=O)c1 -3.56%
CC(=O)NC(Cc1ccccc1)C(=O)NC1CCN(C(=O)c2ccc([N+](=O)[O-])cc2)CC1 (stereo not drawn) -3.72%
O=C(NC(Cc1ccccc1)C(=O)NC(Cc1ccccc1)C(=O)O)c1ccccc1 (stereo not drawn) (Bz-Phe-Phe-OH; configuration not given here) 45.6%
O=C(O)CCC(NC(=O)C(Cc1ccc2c(c1)OCO2)NC(=O)c1ccccc1)C(=O)O (stereo not drawn) 46.2%
O=C(O)c1ccc(COc2ccccc2/C=C2/NC(=O)N(c3cccc(Cl)c3)C2=O)cc1 7.83%
O=C(O)c1ccc(-n2cccc2/C=C2/NC(=O)N(c3ccccc3)C2=O)cc1 11.3%
CC1=C(C)CC(C(=O)Nc2nc(-c3ccc(F)cc3)c(C)s2)C(C(=O)O)C1 (stereo not drawn) 48.9%
CCc1noc(C)c1C(=O)Nc1nc(-c2cc(C)ccc2C)c(C)s1 -3.18%
CC(=O)C1=C(O)C(=O)N(Cc2ccco2)C1c1ccc(F)cc1 (stereo not drawn) 11%
CC(=O)C1=C(O)C(=O)N(Cc2ccco2)C1c1ccccc1 (stereo not drawn) 6.17%
Cc1ccc(S(=O)(=O)N2CCCC2C(=O)N2CCCCCC2)cc1 (stereo not drawn) -4.09%
COc1ccc2c(C(F)(F)F)cc(=O)oc2c1C -5.82%
CC(Sc1nc(-c2ccccc2)cs1)C(=O)Nc1ccc(Cl)cn1 (stereo not drawn) 13.8%
CC(Sc1nc(-c2ccc(F)cc2)cs1)C(=O)Nc1ccc(Cl)cn1 (stereo not drawn) 15.1%
Cn1c(=O)c(C(=O)Nc2ccccc2S(N)(=O)=O)c(O)c2ccccc21 -0.17%
COC(=O)C(C)(C)ONC(=O)Nc1ccccc1Cl -4.74%
CCN(CC)C(=O)c1ccc(N)cc1 7.5%
COc1ccc(Oc2ccc(/C=C/C(=O)c3ccc(O)cc3)cc2[N+](=O)[O-])cc1 12.4%
CC(C)(C)C1(C)OC(C(N)=O)C(C(N)=O)O1 (stereo not drawn) 8.29%
Cc1cc(=O)oc2c1c(C(F)(F)F)nn2-c1ccccc1 2.02%
CCOC(=O)C1CSC(CC(=O)Nc2ccc(OC(F)(F)F)cc2)C(=O)N1 (stereo not drawn) 14%
CCOC(=O)C1CSC(CC(=O)Nc2ccc(Cl)cc2)C(=O)N1 (stereo not drawn) 13.4%
CC(OC(=O)c1cn(-c2ccccc2)nc1-c1cccnc1)C(N)=O (stereo not drawn) 1.32%
O=C(COC(=O)c1ccc(S(=O)(=O)NCc2ccco2)cc1)Nc1ncc(Cl)cc1Cl -2.24%
N/C(Cc1ccc(Cl)cc1Cl)=N\OC(=O)c1ccccc1 0.73%
CCOc1ccc(OCc2cccc(C(=O)N(CC)CC)c2)cc1 -4.73%
COc1ccc(OCc2cccc(C(=O)O)c2)cc1 53.7%
O=C(Nc1ccc(C(=O)O)cc1)/C(=C\c1ccco1)NC(=O)c1ccccc1 45.7%
CN(C(=O)CSCC(=O)O)C1CCCCC1 -10.4%
CCOC(=O)/C(N=Nc1ccc(Cl)cc1)=C(/O)c1ccc([N+](=O)[O-])cc1 3.08%
Nc1[nH]ncc1-c1ccccc1 -3.57%
Nc1[nH]ncc1-c1ccc(F)cc1 55.5%
COC(=O)c1cc(C(=O)OC)n(Cc2ccc(Br)cc2)n1 -9.56%
CC(=O)c1c(C)[n+]([O-])c2ccc3c(non3O)c12 10.2%
CC[n+]1ccc(/C=C/c2ccc(N(C)C)cc2)c2ccccc21 50.7%
CN(C)c1ccc(/C=C/c2ccc3c4ccccc4ccc3[n+]2-c2ccccc2)cc1 13.1%
C[n+]1c(/C=C/c2ccc3c(c2)OCO3)ccc2ccccc21 0.47%
CC[n+]1ccccc1/C=C/c1ccc(N(C)C)cc1 56.5%
C=CC(C)(C)c1cc2cc3ccoc3cc2oc1=O 3.93%
Cc1nc(C)c(-c2ccn(S(=O)(=O)c3ccc(Cl)cc3)n2)o1 -15.8%
Cc1ccc(OCc2ccc(C(=O)NN)o2)c([N+](=O)[O-])c1 -2.38%
COC(=O)c1ccc(COc2ccc(C)cc2[N+](=O)[O-])o1 5.81%
CCN1CCN(CCn2c(=S)[nH]c3cc4c(cc3c2=O)OCO4)CC1 10.8%
COc1ccc(C2CCN(CC(=O)N(C)C)CC2O)cc1 (stereo not drawn) -0.46%
Cc1ccccc1NC(=O)COC(=O)c1c[nH]c(=O)[nH]c1=O -3.99%
CN(c1ccccc1C(=O)N1CCN(c2cccc(Cl)c2)CC1)S(C)(=O)=O -10.5%
O=C1CC(=O)C(n2cncn2)C(c2ccc(Cl)cc2)C1 (stereo not drawn) 41.7%
O=C1CC(=O)C(n2cncn2)C(c2cccc(Cl)c2)C1 (stereo not drawn) -45.4%
